Among the data in PubChem BioAssay (NCATS) are Potency and activity (max response) values, retold here.

The structures appear in SMILES notation. Where “and” joins values, the source holds several entries; their conditions need not be identical. Equal entries are not always repeated. Inconclusive results are not listed. The source holds several records for some structures; these can differ, active in one and inactive in another. Calls of active or inactive are those of the source. Calls come from the whole dose curve; as a rule, active = well fitted curve in the direction sought with a large enough effect; inconclusive = small, poorly fitted or top-dose-only effect, or another doubt; inactive = no such curve, though single readings can be large; an effect the other way counts as inactive or inconclusive.

Assay [1] can be described thus: Viability qHTS for spleen associated tyrosine kinase inhibitor (SYKi) naive MV4-11 cells (AID 1963823). Note: nearly all actives have a fitted effect of over 40% in size. Note: potency is the fitted concentration of half-maximal effect. In short, it runs like this:
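CellTiter-Glo luminescence, 10 min room-temperature incubation, gave viability. Cells: naive MV4-11 (500/well), treated 72 hr at 37 C, 5% CO2.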

The nature of assay [2]: Viability qHTS for spleen associated tyrosine kinase inhibitor (SYKi) drug resistant MV4-11 cells (AID 1963824). Note: nearly all actives have a fitted effect of over 35% in size. Note: potency is the fitted concentration of half-maximal effect. In short, it runs like this: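 SYK inhibitor-resistant MV4-11 AML cells, 500 per well, added to predispensed compounds and incubated 72 hr at 37 C, 5% CO2. Viability measured by CellTiter-Glo luminescence after 10 min at room temperature.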
A short description of assay [3]: Quantitative highthroughput screen to assess conditional lethalithy of NOMO1 cells grown in RPMI1640 with untreated serum (RPMI+s) (AID 1963876).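 Note: 100% = DMSO wells and 0% = empty wells without cells; nearly all actives have a fitted effect of over 35% in size.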 Put shortly:
(§1)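 Each medium arm—HPLM with 10% dialyzed FBS, or RPMI1640 with 5 mM glucose and 10% untreated or dialyzed FBS—was screened against an 11-point, 3-fold compound titration for 48 h at 37 °C, with CellTiter-Glo luminescence as endpoint.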

The nature of assay [4]: Quantitative highthroughput screen to assess conditional lethalithy of NOMO1 cells grown in RPMI1640 with dialyzed fetal bovine serum (RPMI+ds) (AID 1963877).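 Note: series mostly up to about 46 µM; 100% = DMSO control wells and 0% = empty wells; nearly all actives have a fitted effect of over 30% in size.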 Put shortly:
as §1

Assay [5] can be described thus: Quantitative highthroughput screen to assess conditional lethalithy of NOMO1 cells grown in Human Plasma-Like Medium with dialyzed fetal bovine serum (HPLM+ds) (AID 1963878).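 For Viability: 100% = DMSO wells and 0% = empty wells on each plate.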 Note: nearly all actives have a fitted effect of over 35% in size. Note: potency is the fitted concentration of half-maximal effect. Put shortly:
as §1

The nature of assay [6]: Quantitative highthroughput screen to assess conditional lethalithy of P12 Ichikawa cells grown in Human Plasma-Like Medium with dialyzed fetal bovine serum (HPLM+ds) (AID 1963879). Note: series mostly up to about 46 µM; nearly all actives have a fitted effect of over 35% in size. Conditions: Potency: viability. In short, it runs like this:
as §1

Assay [7] in a line: Quantitative highthroughput screen to assess conditional lethalithy of P12 Ichikawa cells grown in RPMI1640 with dialyzed fetal bovine serum (RPMI+ds) (AID 1963880). Conditions: Potency: P12-Ichikawa viability. In short, it runs like this: as §1
Assay [8] can be described thus: Quantitative highthroughput screen to assess conditional lethalithy of P12 Ichikawa cells grown in RPMI1640 with untreated serum (RPMI+s) (AID 1963881). Conditions: Potency: viability. Put shortly:
as §1

Assay [9] is described as follows: Cellular viability qHTS for adrenocortical cancer (ACC) cell line SW-13 (AID 1963989).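 For activity (max response): cells grown in serum-free medium with ITS supplement; % is set by controls: 0 for no effect and ±100 for the full control effect.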 Note: nearly all actives have a fitted effect of over 65% in size. Note: potency is the fitted concentration of half-maximal effect. Conditions: SW-13 ACC cells viability, CellTiter-Glo, 48 h; activity (max response): stronger effect = lower value. Put shortly: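 Compound titrations (up to 46 uM final, in DMSO) were applied to SW-13 cells for 48 h at 37C/5% CO2. Reading used CellTiter-Glo after 20 min at room temperature; fitted curves yielded IC50 and efficacy.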

A short description of assay [10]: Cellular viability qHTS for adrenocortical cancer (ACC) cell line NCI-H295R (AID 1963990). Note: nearly all actives have a fitted effect of over 60% in size. Note: potency is the fitted concentration of half-maximal effect. Put shortly:
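Readout: CellTiter-Glo luminescence, 20 min RT. Exposure: 48 h, 37C/5% CO2. Cells: NCI-H295R, ITS-DMEM serum-free. Range: up to 46 uM. Analysis: 4PL fit, IC50 plus efficacy.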

The nature of assay [11]: Quantitative highthroughput screen to assess conditional lethalithy of SEM cells grown in RPMI1640 with unreated serum (RPMI+s) (AID 1963883).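 For Viability: 100% = DMSO wells and 0% = empty wells without cells.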 Note: nearly all actives have a fitted effect of over 35% in size. Note: potency is the fitted concentration of half-maximal effect. Put shortly: as §1
Assay [12] is described as follows: Quantitative highthroughput screen to assess conditional lethalithy of SEM cells grown in RPMI1640 with dialyzed fetal bovine serum (RPMI+ds) (AID 1963884). In short, it runs like this:
as §1

A short description of assay [13]: Quantitative highthroughput screen to assess conditional lethalithy of SEM cells grown in Human Plasma-Like Medium with dialyzed fetal bovine serum (HPLM+ds) (AID 1963882). For Viability: series mostly up to about 46 µM. Note: nearly all actives have a fitted effect of over 35% in size. Note: potency is the fitted concentration of half-maximal effect. Put shortly:
as §1

Turning to `O=C(O)c1ccccc1C(=O)Nc1ccc(-c2ccccc2)cc1`, the Potency entry in assay [1], in assay [2], in assay [3], in assay [4], in assay [5] and in [6] was “inactive” in each case. Besides, the Potency result in assay [7], in [8] and in assay [10] was “inactive” throughout. The activity (max response) in [9] is -5.47% (inactive).

On to `O=c1cc(N2CCOCC2)oc2c(-c3ccccc3)cccc12`, for which the Potency is 5.9 µM (active) in assay [1]; “inactive and 9.34 µM (active)” in assay [2]. The Potency result in [3], in assay [4], in [5], in assay [6], in assay [7] and in assay [8] was “inactive” each time. Moreover, the Potency result in assay [11] and in [10] was “inactive” throughout.

Take `Fc1ccc(Cl)cc1-c1nc(Nc2ccncc2)c2nccnc2n1`: in assay [1], the Potency result was “inactive and 18.6 µM (active)”. Moreover, the Potency result in [2], in [3], in [4], in assay [5], in [6] and in [7] was “inactive” in each case. For the same compound, the Potency entry in assay [11], in assay [12] and in assay [10] was “inactive” in each case. For the same compound, the activity (max response) in assay [9] was -19.5% (inactive).

Consider `c1ccc2c(Oc3nc(Nc4ccc(N5CCOCC5)cc4)c4ncn(C5CCCCC5)c4n3)cccc2c1`, for which the Potency is 1.84 µM (active) and 2.35 µM (active) in assay [1]; 1.84 µM (active) and 4.17 µM (active) in [2]. Also, the Potency result in assay [3], in [4], in [5], in assay [6], in assay [7] and in assay [8] was “inactive” in each case. In addition, the Potency result in assay [10] is “inactive”. Moreover, the activity (max response) in assay [9] is -10% (inactive).

In the case of `CN1C(=O)C(Cc2c[nH]c3ccccc23)NC1=S` (stereo not given), the Potency entry in assay [1], in assay [3], in assay [4], in assay [5], in assay [6] and in assay [7] was “inactive” in each case. For the same compound, the Potency entry in [8] and in assay [10] was “inactive” in each case. Also, the Potency in assay [2] is 8.33 µM (active). Further, the activity (max response) in assay [9] was 7.04% (inactive).

As for `Cc1ccc(-n2nc(C(C)(C)C)cc2NC(=O)Nc2ccc(OCCN3CCOCC3)c3ccccc23)cc1`, the Potency is 8.2 µM (active) in assay [1], 2.59 µM (active) in [2], 10.5 µM (active) in assay [13] and 0.132 µM (active) in assay [11]. Besides, the Potency entry in assay [3], in assay [4], in [5], in [6], in [7] and in [10] was “inactive” in each case.

For `C[C@@H](NCc1cc2ccccc2[nH]1)c1cccc2ccccc12`, the Potency in assay [1] is 6.61 µM (active); in assay [2] it was 7.42 µM (active); in [9] it was 25.1 µM (active); in [10], 12.6 µM (active). Further, the Potency entry in assay [3], in [4], in assay [5], in [6], in [7] and in [8] was “inactive” each time.

With `Oc1cc2c(cc1O)C1c3ccc(O)c(O)c3OCC1(O)C2` (stereo not given), the figures for the Potency in assay [1] and in assay [2] were 16.6 µM (active) and 14.8 µM (active), respectively. Also, the Potency entry in [3], in assay [4], in assay [5], in assay [6], in assay [7] and in assay [13] was “inactive” each time. The Potency result in [11], in assay [12] and in assay [10] was “inactive” in each case. Also, the activity (max response) in [9] is -7.46% (inactive).

As to `O=c1cc(N2CCOCC2)oc2c(-c3cccc4c3sc3ccccc34)cccc12`, the Potency in assay [1] is 1.48 µM (active); in assay [2] it was 1.86 µM (active); in [9] it was 25.1 µM (active); in assay [10], 12.6 µM (active). The Potency entry in assay [3], in assay [4], in assay [5], in assay [6], in assay [7] and in assay [8] was “inactive” in each case.

For the compound `O=C(Nc1ccccc1Br)N[C@@H]1CCN(c2ccc(C(F)(F)F)cn2)C1`, the Potency in assay [1] was 14.8 µM (active); in assay [2], 23.5 µM (active). In addition, the Potency result in assay [3], in assay [4], in assay [5], in assay [6], in [7] and in assay [13] was “inactive” in each case. In addition, the Potency result in [11], in assay [12] and in assay [10] was “inactive” in each case.

As to `Cc1nccn1CC1CCc2c(c3ccccc3n2C)C1=O` (stereo not given), the Potency entry in assay [1], in assay [2], in assay [3], in [4], in assay [5] and in assay [6] was “inactive” in each case. The Potency entry in [7], in assay [13], in [11], in [12] and in [10] was “inactive” each time. The activity (max response) in [9] was -14.2% (inactive).

On to `CCc1ccc(C(=O)Nc2cc(CN3CCN(C)CC3)cc(C(F)(F)F)c2)cc1C#Cc1cnc2ccnn2c1`, for which the Potency was 2.59 µM (active) and 2.06 µM (active) in assay [1]; 3.66 µM (active) and 1.84 µM (active) in [2]; 10 µM (active) in assay [9]; 7.94 µM (active) in [10]. The Potency result in assay [3], in assay [4], in [5], in [6], in [7] and in assay [8] was “inactive” in each case. Also, the Potency entry in [11] was “inactive”.

For `C[C@@H](N)C1CCC(C(=O)Nc2ccncc2)CC1` (stereo not given in full), the Potency result in [1], in assay [2], in assay [3], in assay [4], in assay [5] and in assay [6] was “inactive” in each case. In addition, the Potency entry in [7], in assay [13], in [11], in assay [12] and in [10] was “inactive” each time.

For `CCCc1nc2c(C)cc(-c3nc4ccccc4n3C)cc2n1Cc1ccc(-c2ccccc2C(=O)O)cc1`, the Potency in assay [1] is 750 nM (active) and inactive. For the same compound, the Potency result in assay [2], in assay [3], in assay [4], in [5], in assay [6] and in assay [7] was “inactive” each time. Also, the Potency result in [13], in assay [12] and in assay [10] was “inactive” each time. In addition, in [9], the activity (max response) was 3.79% (inactive) and 0.0088% (inactive).

For the compound `Cc1cn[nH]c1`, the Potency result in [1], in [3], in [4], in assay [6], in assay [7] and in [8] was “inactive” throughout. The Potency result in [12] and in assay [10] was “inactive” throughout. In addition, the Potency result is “inactive and 18.6 µM (active)” in assay [2]; 16.6 µM (active) in [5]. Moreover, the activity (max response) in [9] is 12.7% (inactive) and 11.3% (inactive).
